Data reported in PubChem BioAssay (NCI).
Compounds without any hit were thinned out: in the full panel of roughly 79,000, 15% have a hit. Values without a mark were called inactive. Calls of active or inactive are those of the source. Cut-off read from the data, not from the text of the source: active = growth inhibition above about 70%; inactive = the rest. Where a SMILES comes first, the peptide text is derived from it.

Experiment: NCI Yeast Anticancer Drug Screen. Data for the rad50 strain (AID 155);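 note: 0% = growth of vehicle-only cultures of the same strain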
Details: S. cerevisiae rad50 strain growth inhibition; at 50.0 µM; hits give high values
Outline: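 Vehicle-treated cultures provide the reference for the growth inhibition reported for compound-exposed, repair-deficient yeast.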

For `Cn1ncc2c(NCCc3ccccc3)nc(Cl)nc21`, which growth inhibition is on record?
The growth inhibition was 19.8%.

Which growth inhibition does the source give for `Cn1c(-c2ccccc2)c2c(=O)oc3ccccc3c2c1-c1ccccc1` here?
Its growth inhibition is -14.6%.

With `O=C(NC1CCCCC1Cl)C1CCCCC1` (stereo not given) as the molecule, how does the growth inhibition read?
Its growth inhibition is 17.1%.

For `O=C1OC(c2ccc([N+](=O)[O-])cc2)=N/C1=C\c1ccccc1`, which growth inhibition is on record?
Its growth inhibition is 1.85%.

For `CC1=CC(=O)C2C(C)(C)CCCC2(C)C1(O)CCc1ccoc1` (stereo not given), which growth inhibition is on record?
Its growth inhibition is 96.2% (active).

With `CN(CC1CCCCC1=O)CC1CCCCC1=O` (stereo not given) as the molecule, how does the growth inhibition read?
The growth inhibition was 8.65%.

For `N#CCc1ccccc1S(=O)(=O)O`, which growth inhibition is on record?
Its growth inhibition is 13.3%.

For `NC(=O)C(=CNC(=S)Nc1cccc(C(F)(F)F)c1)C(N)=O`, which growth inhibition is on record?
Its growth inhibition is -45%.

For `CCSC(OC(C)=O)C(Nc1ccc([N+](=O)[O-])cc1[N+](=O)[O-])C(OC(C)=O)C(OC(C)=O)C(COC(C)=O)OC(C)=O` (stereo not given), which growth inhibition is on record?
The growth inhibition was 23.7%.

With `CCOC(CN(C(C)C)C(C)C)OCC` as the molecule, how does the growth inhibition read?
Its growth inhibition is -16.4%.

Which growth inhibition does the source give for `CCOC(=O)N(c1ccccc1)c1ccccc1` here?
Its growth inhibition is -11.3%.

For `COc1ccc(/C(C)=N/[O-])cc1CS[n+]1ccccc1`, which growth inhibition is on record?
Its growth inhibition is 15.1%.

Which growth inhibition does the source give for `COc1ccc2c(c1)C=C(C(C)(C)C)NS2(=O)=O` here?
The growth inhibition was 23.6%.

For `O=C(Nc1ccc(CCc2ccc(NC(=O)C34CC5CC(CC(C5)C3)C4)cc2)cc1)C12CC3CC(CC(C3)C1)C2`, which growth inhibition is on record?
The growth inhibition was -9.65%.

Which growth inhibition does the source give for `CC(C)OC(=O)Oc1ccc(Cl)cc1` here?
Its growth inhibition is 6.05%.

With `Cc1ccc(/C(O)=C/C(=O)C(=O)NC23CC4CC(CC(C4)C2)C3)cc1` as the molecule, how does the growth inhibition read?
Its growth inhibition is 36.9%.

For `COC(=O)c1cc2ccccc2n1C`, which growth inhibition is on record?
Its growth inhibition is -25.7%.

With `c1ccc(-c2nc3ccccc3nc2SCc2cccnc2)cc1` as the molecule, how does the growth inhibition read?
Its growth inhibition is 14.4%.

Which growth inhibition does the source give for `COc1ccc(NC(N)=O)cc1` here?
Its growth inhibition is 12.2%.

Which growth inhibition does the source give for `COc1cc(/C=C2\C(=O)N(C(=O)c3ccc(NC(C)=O)cc3)N=C2C)ccc1O` here?
Its growth inhibition is -44.7%.

For `C/C=C/C[P+](Cc1ccccc1)(c1ccccc1)c1ccccc1`, which growth inhibition is on record?
The growth inhibition was 59.6%.

Which growth inhibition does the source give for `O=C(O)CSc1ncccc1[N+](=O)[O-]` here?
Its growth inhibition is 8.85%.

Which growth inhibition does the source give for `FC(F)(F)c1ccc(C2SCc3nc4ccccc4n32)cc1` (stereo not given) here?
The growth inhibition was -43%.

For `CC1CC(C)OC(C)(c2ccccc2)O1` (stereo not given), which growth inhibition is on record?
Its growth inhibition is 21.4%.

With `COc1ccc(-n2cc3c(=O)nccc-3c3ccccc32)cc1OC` as the molecule, how does the growth inhibition read?
Its growth inhibition is -9.3%.

For `Cc1cc(Cl)nc(/N=C(\N)Nc2ccc(Cl)c(Cl)c2)n1`, which growth inhibition is on record?
Its growth inhibition is -1.95%.

Which growth inhibition does the source give for `NC(CCCO)C(=O)O` (stereo not given) here?
The growth inhibition was -21.1%.

With `Oc1ccccc1C1SCSCS1` as the molecule, how does the growth inhibition read?
Its growth inhibition is 14.8%.

Which growth inhibition does the source give for `O=C1NN2CCCN=C2c2ncccc21` here?
The growth inhibition was 15.2%.

With `CCC(=O)OC1CCC2(C)C(=CCC3C2CCC2(C)C(C(C)CCCC(C)C)CCC32)C1` (stereo not given) as the molecule, how does the growth inhibition read?
The growth inhibition was 3.1%.

With `Cc1ccc(S/C=C/Sc2ccc(C)cc2)cc1` as the molecule, how does the growth inhibition read?
The growth inhibition was 15.1%.

For `O=C1OC(Nc2ccccc2)C(Cl)=C1Cl` (stereo not given), which growth inhibition is on record?
Its growth inhibition is 38.1%.

For `CCCCOC(=O)Nc1ccccc1OCC`, which growth inhibition is on record?
Its growth inhibition is 6.7%.

For `Cc1cccc(NC(C(=O)O)c2ccccc2)c1` (stereo not given), which growth inhibition is on record?
Its growth inhibition is -13.8%.

With `O=C(/C=C/c1ccccc1)OCCCl` as the molecule, how does the growth inhibition read?
The growth inhibition was -23.4%.

Which growth inhibition does the source give for `CCCCCCCCCCCCCCCCCCNc1ccccc1` here?
Its growth inhibition is -6.15%.

With `CC(C)=CC(=O)OC1C2C(CC(C)C3C(O)CC(=O)C13C)OC(=O)C2C` (stereo not given) as the molecule, how does the growth inhibition read?
The growth inhibition was -0.3%.

With `O=C(O)c1ccc(Nc2nc3ccccc3nc2-c2cccs2)cc1` as the molecule, how does the growth inhibition read?
The growth inhibition was 2.9%.

Which growth inhibition does the source give for `CSCCC(N)C(=O)NC(CCSC)C(=O)O` (stereo not drawn) (H-Met-Met-OH; configuration not given here) here?
The growth inhibition was -12%.

Which growth inhibition does the source give for `O=C(NC(=O)C(Cl)Cl)OC1c2cc(Cl)ccc2-c2c(Cl)cc(Cl)cc21` (stereo not given) here?
The growth inhibition was 99.1% (active).
